Pf growth 48h: inhibits P. falciparum growth in the first generation, 48 h | P. falciparum luciferase growth in erythrocytes, 48 h | Potency, µM (doses to about 28.7 µM), usual class: inhibitors | actives 5.9% (n = 310,000)
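First compound was added to culture medium, then infected red cells at 0.1% parasitemia and 2% hematocrit (final). After incubation at 37 C under 5% CO2, luciferase detection reagent was dispensed and light output recorded.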
SARS PLP yeast: inhibitors of SARS-CoV papain-like protease in yeast; S. cerevisiae expressing SARS-CoV PLpro, growth rescue; Potency, µM (series often up to 32.9 µM), usual class: activators; actives 0.19% (n = 330,000); AID 485353; calls by dose curve; further: nearly all actives have a fitted effect of over 55% in size
NS1 function inh: influenza NS1 inhibition; Potency, µM (doses to about 46.1 µM); actives 0.4% (n = 270,000); AID 2326; calls by dose curve; further: actives are rising curves; nearly all actives have a fitted effect of over 50% in size
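Read-out: OD600 growth recovery of NS1-expressing budding yeast. Cells grown overnight at 30C in -URA glucose medium, washed, resuspended and diluted 1:100 in 2% galactose assay medium, pH 6.0. Same strain lacking NS1 served as positive control.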
Shiga inhibitor: inhibitors of Shiga toxin in Vero cells; Vero cells, Shiga toxin protein synthesis inhibition reporter; inhibition, % at 38.7 µM; actives 9.2% (n = 290,000); in the data active means inhibition mostly above about 28%, no sharp cut-off; inactive means mostly below about 43%
Cycloheximide cs: affects cycloheximide protein synthesis inhibition readout, counter-screen. cell reporter, cycloheximide protein synthesis inhibition counterscreen. max response, %. actives 12% (n = 300,000). AID 2314; in the data active means max response mostly above about 13%, no sharp cut-off; inactive means mostly below about 14%; further: read at 38.3 µM for the half of the compounds with a filed dose
Pf growth 96h: P. falciparum growth inhibition at 96 hour, primary screen for plastid delayed-death inhibitors; actives 6.9% (n = 320,000); P. falciparum luciferase reporter growth, 96 h; Potency, µM (doses to about 28.7 µM), most hits filed as inhibitors
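Compounds incubated with erythrocytes infected by luciferase-expressing P. falciparum (2% hematocrit, 0.05% parasitemia final) for 96 hours, 37 C in 5% CO2. Growth inhibition scored as decreased luciferase luminescence.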
Hits are given with their value. Sampled rows, rich in hits. Any-hit rate of the full collection: about 21%. Unless noted, the call rests on the fitted dose curve; in most records, active means well fitted inhibition curve with a large enough effect; inconclusive means small, poorly fitted or top-dose-only effect, or another doubt; inactive means no such curve, though single readings can be large or run the other way.

Screening Cc1ccc(S(=O)(=O)N(C)CC(=O)OCC(=O)c2ccc3c(c2)NC(=O)CO3)cc1 returned SARS PLP yeast inactive.
CCCCn1c(SCC(=O)Nc2cc(C)[nH]n2)nc2ccsc2c1=O was read as Pf growth 48h inactive, SARS PLP yeast inactive, NS1 function inh inactive, Shiga inhibitor inactive, Cycloheximide cs inactive and Pf growth 96h inactive.
Screening COc1ccc(C2CC(c3ccccc3)=NN2c2ccc(S(N)(=O)=O)cc2)cc1 (configuration not stated) returned Pf growth 48h 13µM, SARS PLP yeast inactive, NS1 function inh inactive, Shiga inhibitor inactive, Cycloheximide cs inactive and Pf growth 96h inconclusive.
`COc1ccc(OC)c(NC(=O)CCCSc2ccccc2)c1` gave Pf growth 48h inconclusive, SARS PLP yeast inactive, NS1 function inh inactive, Shiga inhibitor inactive, Cycloheximide cs inactive and Pf growth 96h inactive.
CCOC(=O)c1cnc(-c2ccccc2)nc1N1CCOCC1 was read as Pf growth 48h inconclusive, SARS PLP yeast inactive, Shiga inhibitor inactive, Cycloheximide cs inactive and Pf growth 96h inactive.
`CCOC(=O)C1CCCCN1Cc1cccc(C(F)(F)F)c1` (configuration not stated) gave SARS PLP yeast inactive, NS1 function inh inactive, Shiga inhibitor inactive, Cycloheximide cs inactive and Pf growth 96h inactive.
COc1cc2ncnc(NCc3ccccc3C)c2cc1OC was read as Pf growth 48h 15µM, SARS PLP yeast inactive, NS1 function inh inactive, Shiga inhibitor inactive, Cycloheximide cs inactive and Pf growth 96h 13µM.
Screening CCCCCN(C(=O)CCC(=O)OCC(=O)N(CC)C1CCCCC1)c1c(N)n(CCCC)c(=O)[nH]c1=O returned Pf growth 48h inactive, SARS PLP yeast inactive and Pf growth 96h inactive.
Screening O=c1nc2sc3ccccc3n2c(=O)n1-c1cccc(Cl)c1 returned Pf growth 48h inactive, SARS PLP yeast inactive, NS1 function inh inactive, Shiga inhibitor inactive and Cycloheximide cs inactive.
Cc1ccc(NC(=O)/C(=C/c2cccc([N+](=O)[O-])c2)NC(=O)C2CCCCC2)cc1 was read as Pf growth 48h inconclusive, SARS PLP yeast inactive, NS1 function inh inactive, Shiga inhibitor inactive and Cycloheximide cs inactive.
For O=C(Nc1ccncc1)Nc1cccc(Cl)c1 the results were Pf growth 48h 1.47µM, SARS PLP yeast inactive, NS1 function inh inactive, Shiga inhibitor inactive, Cycloheximide cs 16.3 and Pf growth 96h inactive.
`Cc1ccc(S(=O)(=O)n2nc(-c3cccnc3)nc2N)cc1` gave Pf growth 48h inactive, SARS PLP yeast inactive, NS1 function inh inactive, Shiga inhibitor inactive, Cycloheximide cs inactive and Pf growth 96h inactive.
For O=C(CNCc1cccc(Cl)c1)N1CCc2ccccc2C1 the results were Pf growth 48h inactive, SARS PLP yeast inactive, NS1 function inh inactive, Shiga inhibitor inactive, Cycloheximide cs inactive and Pf growth 96h inactive.
`COc1cccc(NC(=O)c2cc(-c3ccccn3)nc3ccccc23)c1` gave Pf growth 48h inconclusive, SARS PLP yeast inactive and Pf growth 96h inconclusive.
Screening COc1ccc(-n2cc(-c3ccc(OC(F)F)cc3)[n+]3c2CCCCC3)cc1 returned Pf growth 48h 1.7µM, SARS PLP yeast inactive, Shiga inhibitor inactive, Cycloheximide cs inactive and Pf growth 96h inconclusive.
Screening Cc1ccc(NC(=O)COC(=O)C2CC2C)c(S(=O)(=O)N2CCCCC2)c1 (configuration not stated) returned Pf growth 48h inactive, SARS PLP yeast inactive, NS1 function inh inactive, Shiga inhibitor inactive, Cycloheximide cs inactive and Pf growth 96h inconclusive.
For Cc1cc(-c2nnc3sc(C4CCCCC4)nn23)n[nH]1 the results were SARS PLP yeast inactive, NS1 function inh inactive, Shiga inhibitor inactive, Cycloheximide cs inactive and Pf growth 96h inconclusive.
Cc1ccc(NC(=O)c2ccc(COc3ccc4c(c3)CCC4)cc2)c(C)c1 was read as Pf growth 48h inactive, SARS PLP yeast inactive, NS1 function inh inactive, Shiga inhibitor inactive, Cycloheximide cs 17 and Pf growth 96h inconclusive.
Screening O=[N+]([O-])c1cccc(-c2noc(COc3ccccc3)n2)c1 returned Pf growth 48h inactive, SARS PLP yeast inactive, Shiga inhibitor inactive, Cycloheximide cs 27 and Pf growth 96h inactive.
For Cc1ccc(N(CC(=O)NC2CCCCCC2)S(=O)(=O)c2c(C)nn(C)c2C)cc1 the results were Pf growth 48h inactive, SARS PLP yeast inactive, NS1 function inh inactive, Shiga inhibitor inactive, Cycloheximide cs inactive and Pf growth 96h 12µM.

High-throughput results: PubChem BioAssay, National Center for Advancing Translational Sciences (NCATS)
